# Compound activity from PubChem.
# Hits are enriched below; roughly 6.9% of the tested compounds scored in any of these assays.
# SW480 rereplic: induces DNA re-replication in SW480 colon adenocarcinoma cells; 1.8% of 340,000 active; SW480 DNA re-replication, Hoechst DNA content imaging, 48 h; Potency, µM (series often up to 46.1 µM), without a hit: at the highest dose re-replication activation, usual class: activators; also: potency is read from the fitted curve at half-maximal effect; % of control where 0% means no effect; nearly all actives have a fitted effect of over 55% in size
#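 Image-based read-out: total Hoechst fluorescence of nuclei (405 nm excitation, 500-530 nm emission), with hits raising the fraction of high-intensity nuclei. SW480 colon cells incubated 48 hr with compounds at 37 C.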
# MCF10A rereplic: induces DNA re-replication in MCF 10a normal breast cells; MCF 10A DNA re-replication, Hoechst nuclear intensity, 48 h; Potency, µM (doses to about 46.1 µM), without a hit: at the highest dose activity, positive = re-replication, most hits filed as activators; 2.9% of 350,000 active; AID 624296; also: potency is read from the fitted curve at half-maximal effect; % of control where 0% means no effect; nearly all actives have a fitted effect of over 50% in size
# Vif-APOBEC3G blk: Vif-A3G binding inhibition; HeLa A3G-eYFP + Vif (tagged APOBEC3G with the HIV-1 protein that degrades it), YFP fluorescence, overnight; AID 602310; 0.076% of 410,000 active; Potency, µM (series often up to 46.1 µM), inactives show at the top dose activity, negative = active, most hits filed as inhibitors; also: potency is read from the fitted curve at half-maximal effect; % is scaled to controls: 0 for no effect and ±100 for the full control effect; nearly all actives have a fitted effect of over 60% in size
# Target sequence (Q9HC16 whole entry, looked up): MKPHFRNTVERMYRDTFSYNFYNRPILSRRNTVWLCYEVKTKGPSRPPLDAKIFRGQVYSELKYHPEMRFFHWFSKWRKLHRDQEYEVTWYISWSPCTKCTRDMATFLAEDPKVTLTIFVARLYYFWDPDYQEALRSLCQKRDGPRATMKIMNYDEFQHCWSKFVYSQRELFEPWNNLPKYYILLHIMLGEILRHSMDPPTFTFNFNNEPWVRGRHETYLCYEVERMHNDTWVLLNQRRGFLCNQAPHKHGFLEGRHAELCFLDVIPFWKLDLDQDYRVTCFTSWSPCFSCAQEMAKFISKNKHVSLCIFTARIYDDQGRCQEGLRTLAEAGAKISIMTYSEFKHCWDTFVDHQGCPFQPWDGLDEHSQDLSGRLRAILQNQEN
#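 Read-out is eYFP fluorescence (Ex 488/Em 500-530) from Vif-expressing HeLa A3G-eYFP cells; more signal means A3G escaped Vif-mediated degradation. Cells plated overnight, compound pinned in, incubated overnight at 37 deg C.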
# IL1B secr inh: inhibitors of inflammasome signaling (IL-1 beta secretion); activity change, % at 57.5 µM; 4.7% of 360,000 active; THP-1 LPS/ATP IL-1B secretion, AlphaLISA, 16 h; active compounds read low; AID 743279; in the data active = activity change below about -50%; inconclusive = mostly about -30% to -49%; also: % is scaled to controls: 0 for no effect and ±100 for the full control effect
#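 THP-1 cells pretreated 1 hr with compounds (up to 57.5 uM final), then stimulated with LPS (250 ng/mL final) plus ATP (1.25 mM final); secreted IL-1B measured by AlphaLISA after 16 hr, decreased signal indicating inhibition.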
# Giardia kill: kills Giardia lamblia; activity change, % at 7.66 µM, hits read low; 0.15% of 340,000 active; Giardia lamblia trophozoite viability; in the data active = activity change below about -80%; inconclusive = between about -30% and that limit;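 also: parasites exposed to compound for two days anaerobically before the ATP read; % is scaled to controls: 0 for no effect and ±100 for the full control effect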
#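 Giardia trophozoites, 100 cells per well, were exposed to compounds for 48 hrs at 37 deg C under anaerobic conditions; viability was then read as ATP content by bioluminescence after 15-30 min at room temperature.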
# Vif-APOBEC3F blk: blocks the Vif interaction with APOBEC3F. 0.2% of 390,000 active. Potency, µM (top dose mostly 46.1 µM), inactives show at the top dose activity, negative = active. AID 602313. HeLa A3F-eYFP + Vif (tagged APOBEC3F with the HIV-1 protein that degrades it), YFP fluorescence increase; also: potency is read from the fitted curve at half-maximal effect; % of control where 0% means no effect; nearly all actives have a fitted effect of over 65% in size
#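 Fluorescence increase (Ex 488/Em 500-530) after overnight compound treatment at 37 deg C flags inhibition of Vif-driven A3F-eYFP loss in stable HeLa A3F-eYFP/Vif cells seeded overnight beforehand.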
# * marks the source's active call; other numbers are inactive results; ? = inconclusive; . = no result given. Unless noted, calls follow the shape of the dose curve; as a rule, active = well fitted curve in the direction sought with a large enough effect; inconclusive = small, poorly fitted or top-dose-only effect, or another doubt; inactive = no such curve, though single readings can be large; an effect the other way counts as inactive or inconclusive.
SMILES,SW480 rereplic,MCF10A rereplic,Vif-APOBEC3G blk,IL1B secr inh,Giardia kill,Vif-APOBEC3F blk
O=C(CSc1nc(-c2ccccc2)cn1-c1ccccc1F)Nc1ccc(F)cc1,.,.,-1%,.,.,5%
COc1ccc(NC(=O)C2=C(C)Nc3nc(SCc4ccc(Cl)cc4)nn3C2c2cccc(OC)c2OC)cc1 (centres undefined),.,.,-2%,.,.,-1%
CC(C)N(Cc1ccccc1)C(=O)COC(=O)c1cnc(Cl)c(Cl)c1,1%,5%,-6%,-109*,-2,2%
COc1cc(N2C(=O)C=CC2=O)ccc1N1C(=O)C=CC1=O,13µM*,6.5µM*,-15%,-99*,11,4%
Nc1nc(Nc2ccc(Cl)cc2)nc2ccccc12,-7%,27%,-14%,-119*,?,-6%
COc1ccc(NC(=O)c2ccc3oc(=O)c(S(=O)(=O)c4ccc(C)cc4)cc3c2)cc1OC,.,.,-6%,.,.,-5%
Cc1cccc(C(=O)OCc2cc(=O)n3ccsc3n2)c1,.,.,8%,.,.,2%
Cc1cc(C)nc(NC(N)=NCCc2c[nH]c3ccccc23)n1,8%,9%,9%,-95*,6,5%
COc1ccc(-c2noc(CSc3nnc(C)n3-c3ccc(F)cc3)n2)cc1,.,.,4%,.,.,-2%
COc1ccc(NC(=O)CCn2c(=O)c3cccn3c3cccnc32)c(OC)c1,.,.,?,.,.,-2%
CCN(c1cccc(C)c1)S(=O)(=O)c1nnc(NC(=O)C2CCCCC2)s1,.,.,1%,.,.,1%
COc1ccc(S(=O)(=O)N2CCC(C(=O)Nc3ccc(Oc4ccccc4)cc3)CC2)cc1,.,.,7%,.,.,1%
CCOc1ccc(C(=O)N/N=C(\c2ccccc2)c2ccccn2)cc1,8.2µM*,28%,-10%,-100*,-16,0%
CCCCCN(C(=O)CCC(=O)OCc1cc(C)ccc1C)c1c(N)n(CCCC)c(=O)[nH]c1=O,-21%,-2%,-4%,-63*,17,-21%
COc1ccc(C(=O)Nc2nc(-c3cccs3)cs2)cc1,-8%,?,-14%,-72*,20,-1%
CN(C)c1ccc(NC(=O)C2(c3cccs3)CCOCC2)cc1,.,.,3%,.,.,1%
CNc1ccc(Br)cc(C(=O)/C=C/c2cc(OC)ccc2OC)c1=O,?,?,?,-99*,5,?
CCc1cccc(NC(=O)Cn2c(=O)n(-c3ccccc3C)c(=O)c3c2c2cc(C)ccc2n3C)c1,.,.,-23%,.,.,-3%
COc1ccccc1/C=C/CN1CCCC(CCC(=O)NCc2ccc(F)c(F)c2)C1 (centres undefined),2%,1%,0%,-74*,-6,0%
CC1=CC(=O)C=C(C)C1=NOC(=O)/C=C\c1ccccc1,5.8µM*,?,-2%,3,16,-16%
O=C(Nc1ccc(N2CCCC2)cc1)c1cc2ccccc2o1,-4%,9%,1%,-11,-14,-2%
